VDR inh = vitamin D3 receptor (human) inhibition. P11473. VDR-SRC2-3 peptide fluorescence polarization, 2 h. Potency, µM, inactives show max response, negative = inhibition, hits mostly inhibitors. 400,000 compounds, 0.93% hits. AID 504847
Target sequence (P11473 whole entry, looked up): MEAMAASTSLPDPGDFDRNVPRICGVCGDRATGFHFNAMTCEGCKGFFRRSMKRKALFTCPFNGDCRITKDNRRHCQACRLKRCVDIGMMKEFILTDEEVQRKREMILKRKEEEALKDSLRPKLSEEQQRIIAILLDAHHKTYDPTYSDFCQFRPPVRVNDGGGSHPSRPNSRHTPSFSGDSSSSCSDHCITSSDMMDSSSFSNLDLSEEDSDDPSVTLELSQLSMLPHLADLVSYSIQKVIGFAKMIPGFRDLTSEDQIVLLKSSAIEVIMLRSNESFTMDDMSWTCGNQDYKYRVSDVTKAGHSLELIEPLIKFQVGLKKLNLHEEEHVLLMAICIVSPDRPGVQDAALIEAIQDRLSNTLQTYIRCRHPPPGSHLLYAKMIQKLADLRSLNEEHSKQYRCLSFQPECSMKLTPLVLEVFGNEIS
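Signal is fluorescence polarization, reporting how far test compounds block the interaction of VDR with the SRC2-3 coregulator peptide after a 2 h room-temperature incubation.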
TRb-SRC2 inh = disrupts binding of human TR beta to SRC2; 280,000 compounds, 0.065% hits; Potency, µM (doses to about 106 µM), without a hit: at the highest dose activity change, negative = inhibition, usual class: inhibitors; P10828; TRbeta-SRC2 peptide binding, fluorescence polarization; receptor liganded with 1 µM T3;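 note: plate controls were bound peptide for no effect and peptide without receptor for full effect; nearly all actives have a fitted effect of over 50% in size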
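TRb LBD 0.6 uM + Texas Red SRC2 peptide 20 nM, 1 uM T3, Tris buffer w/ 5% DMSO; compound pinned, 5 h RT; FP read ex 555/em 632; normalized to unbound and bound controls.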
GCN5L2 inh = inhibitors of human GCN5L2 histone acetyltransferase; Q92830; GCN5L2 HAT assay, ThioGlo1 CoA-SH fluorescence; Potency, µM (highest dose often 58.9 µM), without a hit: top-dose activity change, negative = inhibition, hits mostly inhibitors; 390,000 compounds, 0.21% hits; AID 504327
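GCN5L2 (20 nM) in 50mM HEPES pH 7.5, 0.1mM EDTA, 0.01% Tween-20 preincubated 15 min with compounds at room temperature. Reaction started with H3(1-25) 75uM, acetyl-CoA 70uM, ThioGlo1 50uM; CoA-thiol fluorescence (Ex340/Em540) read at 0 and 20 min.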
TexasRed fluor = counter-screen for TRb-SRC2 inhibitors: fluorescence interference; TRb/SRC2 Texas Red total fluorescence interference; Potency, µM (doses to about 106 µM), without a hit: top-dose fluorescence change, negative = quenching; 280,000 compounds, 0.29% hits; AID 1479; active = well fitted curve in either direction with a large enough effect; inconclusive = small, poorly fitted or top-dose-only effect
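Human TRb ligand-binding domain at 0.6 uM with 20 nM Texas Red SRC2 peptide in Tris buffer containing 1 uM T3 and 5% DMSO, incubated with compound 5 h at ambient temperature. Total fluorescence (555/632 nm) calculated as parallel + 2 × perpendicular.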
RGS12 GoLoco inh = RGS12 GoLoco-Gai1 interaction inhibition. P63096. Gai1:RGS12 GoLoco peptide FP, rhodamine, 10 min. Potency, µM (highest dose often 61.6 µM), inactives show at the highest dose activity, negative = inhibition, most hits filed as inhibitors. 230,000 compounds, 0.44% hits. AID 880; active = well fitted inhibition curve with a large enough effect, not every such curve was filed as active; inactive = no such curve, though single readings can be large or run the other way; note: nearly all actives have a fitted effect of over 30% in size
An asterisk follows results filed as active; ? = inconclusive; nt = not tested or not shown; ! = a repeat was not active; [ ] = another dose, or the depositor's remark. Only some compounds are listed: those with a hit (about 1.2% of all), similar ones and a draw of the others. Unless noted, calls come from the whole dose curve; as a rule, active = well fitted curve in the direction sought with a large enough effect; inconclusive = small, poorly fitted or top-dose-only effect, or another doubt; inactive = no such curve, though single readings can be large; an effect the other way counts as inactive or inconclusive. Unless noted, % is set by controls: 0 for no effect and ±100 for the full control effect; potency is the fitted concentration of half-maximal effect.

SMILES	VDR inh	TRb-SRC2 inh	GCN5L2 inh	TexasRed fluor	RGS12 GoLoco inh
CC1SC(=S)N(c2ccc(N(C)C)cc2)C1=O (configuration not stated)	32µM*	nt	?	nt	nt
CCSc1nc2ccccc2n1CC(N)=O	7%	-8%	2%	-7%	-1%
Cc1cc(C)c(NC(=O)CSc2nc3nc(C)cc(C)n3n2)c(C)c1	21%	-9%	-2%	20µM*[quencher]	nt
CC1=NN(c2ccc(C)cc2)C(=O)/C1=C\C=C\c1ccccc1	79µM*	-9%	0%	0%	13%
CCn1c(O)c(C2=c3ccccc3=NC2=O)c2cc(Br)ccc21	?	5%	4%	0%	35%
O=C(NCc1cccc(F)c1)C1CCN(C(=O)c2sccc2-n2cccc2)CC1	0%	-6%	0%	25µM*![quencher]	4%
O=C(CSc1ccc(-c2ccccn2)nn1)N1CCCC1	71µM*	-2%	0%	-4%	-2%
O=C1c2ccccc2C(O)(O)[C@@]1(O)[C@]1(O)C(=O)c2ccccc2C1(O)O	nt	nt	nt	nt	0%[14.2 µM]
COc1ccc(NC(=O)COC(=O)/C=C/C(=O)OCC(=O)Nc2ccc(OC)c(Cl)c2)cc1Cl	-8%	-6%	-4%	-1%	8.9µM*
CCN1/C(=C/C=C/c2sc3ccccc3[n+]2CC)Sc2ccccc21	7.9µM*!	nt	?	nt	nt
Fc1cccc(CNc2ncnc3ccc(-c4cccnc4)cc23)c1	nt	nt	-3%	nt	nt
Cc1noc(C)c1-c1nccc(NCCN2CCOCC2)n1	-6%	nt	-2%	nt	-8%
C/C(=C\C(=O)c1c(O)cc(C)oc1=O)N(C)C	5%	5%	-3%	-1%	16%
O=C(O)CNC(=O)c1ccc(CO)o1	nt	7%	nt	-3%	15%
O=C(NCC1CCCO1)c1sc(=S)n2c1[nH]c(=O)c1ccc(C(=O)N3CCCCC3)cc12 (configuration not stated)	-25%	3%	8%	-24%	-4%
COc1ccc(C(=O)CCN2CCCC(C)C2)cc1 (configuration not stated)	71µM*	nt	4%	nt	nt
COc1ccc(-c2nc(N3CCN(S(=O)(=O)c4ccc(F)cc4)CC3)c3ccccc3n2)cc1	-22%	nt	nt	nt	nt
O=c1ccc(NS(=O)(=O)c2ccccc2Cl)cn1Cc1ccc(Cl)c(Cl)c1	16µM*	0%	-10%	1%	9%
Cc1ccccc1-c1cc(N(C)Cc2ccco2)ncn1	45µM*	nt	-4%	nt	-2%
COc1cccc(CC(=O)N2CCc3nc(-c4ccccc4)c4c(c3C2)CO[C@@H](C)C4)c1	nt	0%[11.2 µM]	nt	-3%[11.2 µM]	8%[14.2 µM]
Cc1ccc(Nc2nnns2)cc1C	45µM*	-6%	-4%	1%	-11%
CC1(C)OC(=O)C(=Cc2ccc(-c3ccc(Cl)c(C(=O)O)c3)o2)C(=O)O1	?	2%	?	-4%	4%
Cc1nc(COC(=O)c2ccc(CO)cc2)cs1	2%	-6%	0%	-1%	2%
CCOC(=O)c1nc(S(C)(=O)=O)ncc1Cl	56µM*	-1%	2%	-4%	-11%
COc1ccc2ccccc2c1C1CC(=O)N2CN(Cc3ccco3)CSC2=C1C#N (configuration not stated)	?	4%	?	-1%	-14%
SMILES	VDR inh	TRb-SRC2 inh	GCN5L2 inh	TexasRed fluor	RGS12 GoLoco inh
COc1ccc(C(=O)/C(Br)=C/C(=O)O)cc1	-5%	1%	3%	1%	nt
S=C1Cc2ccccc2N1	2.2µM*	?	8%	-13%	-36%
N#CCCCS(=O)(=O)c1nc2ccccc2s1	-1%	6%	nt	0%	1%
Cc1ccc(NC(=O)CCS(=O)(=O)c2ccc(Br)s2)cc1	-14%	nt	-8%	nt	nt
O=C1/C(=C/c2ccccc2)CCc2ccc(Cl)nc21	50µM*	nt	nt	nt	nt
CCOC(=O)c1ccc(S(=O)(=O)N2CCN(CCC#N)CC2)cc1	-3%	7%	-30%	1%	9%
CCCCc1cc2c(cn1)=C(OC(=O)c1ccco1)C(C)(OC(=O)CC)C(=O)C=2 (configuration not stated)	nt	4%[11.2 µM]	nt	-11%[11.2 µM]	17%[14.2 µM]
CC(=O)Nc1ccc(C(=O)CSc2nnc(-c3ccccc3)n2-c2ccccc2)cc1	4%	9%	0%	5%	nt
CCCS(=O)(=O)c1ncc(Cl)c(C(=O)N2CCN(c3ccc(OC)cc3)CC2)n1	?	-1%	6%	-1%	nt
O=C(O)c1ccc(Cn2cc(/C=C\[N+](=O)[O-])c3ccccc32)o1	13µM*	nt	-19%	nt	nt
CC1=NN(Cc2ccccc2)C(=O)C1C(c1ccc(Cl)cc1)C(C#N)C#N (configuration not stated)	40µM*	2%	-8%	1%	7%
CC(=O)N/N=C(\C)c1cccc(C(F)(F)F)c1	9%	1%	-1%	0%	-10%
CC1CCCN(CCC(=O)c2ccc(Br)cc2)C1 (configuration not stated)	79µM*	-15%	-18%	-3%	-1%
CCSc1nc2c([nH]1)c(=O)n(C)c(=S)n2C	22µM*	nt	nt	nt	nt
CCOc1ccccc1CNC(=O)c1nn(C)c2c1CS(=O)(=O)c1ccccc1-2	-4%	-25%	-3%	0.11µM*[quencher]	nt
O=[N+]([O-])c1ccc(CSCc2ccc(Cl)cc2)cc1	nt	nt	nt	nt	6%[14.2 µM]
Nc1c(C(=O)N2CCOCC2)sc(=S)n1-c1ccccc1	50µM*	-6%	-24%	2%	-7%
CC(=O)n1cc(N(C(=O)CCl)c2ccc([N+](=O)[O-])cc2)c2ccccc21	22µM*	-8%	-3%	-2%	0%
Cc1cccc(C)c1NC(=O)c1nc(S(=O)(=O)Cc2ccccc2)ncc1Cl	?	nt	-2%	nt	nt
C[n+]1ccc(/C=C/c2ccc3ccccc3c2)cc1	?	-2%	28µM*	-5%	-29%
O=C(O)c1cccc2c1C(=O)c1ccccc1-2	-8%	2%	-5%	1%	13%
N#CC1c2ccccc2C=CN1C(=O)N(c1ccccc1)c1ccccc1 (configuration not stated)	71µM*	nt	nt	nt	nt
O=C(O)CC(C(=O)O)N1C(=O)/C(=C/c2ccc(-c3nc4ccccc4s3)o2)SC1=S (configuration not stated)	50µM*	-3%	?	-21%	-4%
O=C1OC(c2ccccc2)=N/C1=C\C=C\c1ccco1	-14%	2%	25µM*	-2%	13%
CC(=O)OC[C@@H]1O[C@H](CCO/N=C(\C)CCN2CCc3nc(-c4ccccc4)c(-c4ccccc4)cc3C2)C=C[C@@H]1OC(C)=O	nt	-2%[11.2 µM]	nt	0%[11.2 µM]	nt
CCn1c(C)nc2cc(C(=O)NNC(=O)CCC3CCCCC3)ccc21	-9%	?	-1%	3.5µM*[quencher]	58%
Cc1ccc(NC(=S)NNC(=O)Nc2ccccc2)cc1	4%	-4%	-5%	3%	7%

Screening results as filed in PubChem BioAssay.
